Compound activity as filed in PubChem.
The full list was thinned out, with hits kept by preference.
NOMO-1 viab – STK33 inhibitor candidate reducing NOMO-1 cell viability; NOMO-1 AML viability, CellTiter-Glo luminescence, 72 h; inhibition, % (test concentration not listed); hit rate 7.5% among 37,000; AID 2330; in the data active means inhibition above about 80%; inconclusive means no clear call, values can overlap the other calls
STK33 inh – inhibitors of human STK33 kinase | ADP-Glo luminescence, MBP substrate | Q9BYT3 | inhibition, % at 12.5 µM | hit rate 0.44% among 27,000; in the data active means inhibition above about 20%; inconclusive means no clear call, values can overlap the other calls
Target sequence (Q9BYT3 whole entry, looked up): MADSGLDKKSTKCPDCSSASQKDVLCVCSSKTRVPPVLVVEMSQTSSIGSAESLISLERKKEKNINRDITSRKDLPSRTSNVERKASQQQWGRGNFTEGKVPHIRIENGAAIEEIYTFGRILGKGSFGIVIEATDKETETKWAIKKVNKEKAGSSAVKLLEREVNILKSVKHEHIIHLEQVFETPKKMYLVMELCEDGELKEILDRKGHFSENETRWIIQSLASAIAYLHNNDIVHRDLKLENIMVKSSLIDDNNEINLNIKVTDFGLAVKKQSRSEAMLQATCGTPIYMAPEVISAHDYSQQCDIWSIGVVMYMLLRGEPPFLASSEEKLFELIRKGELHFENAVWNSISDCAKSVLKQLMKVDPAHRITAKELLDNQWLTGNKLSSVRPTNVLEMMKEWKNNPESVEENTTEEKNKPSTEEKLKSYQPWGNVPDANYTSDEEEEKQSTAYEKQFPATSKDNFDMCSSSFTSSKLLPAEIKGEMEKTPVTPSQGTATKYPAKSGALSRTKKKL
PD-1 reverse act – reversal of PD-1 mediated T-cell inhibition | activation, % (no concentration beside the values) | primary human CD4 T cells, PD-L1 beads, CellTiter-Glo 96 h | 29,000 tested, under 10 active; call rule not given here
Large screens that a line does not name were inactive.

Cc1ccc(S(=O)(=O)N(C)C[C@H]2Oc3ccc(NC(=O)NC4CCCCC4)cc3CC(=O)N([C@H](C)CO)C[C@H]2C)cc1	none (no result: PD-1 reverse act)
C[C@H](CO)N1C[C@H](C)[C@H](CN(C)Cc2ccc(C(=O)Nc3ccccc3N)cc2)Oc2c(NS(=O)(=O)c3ccc(F)cc3)cccc2C1=O	NOMO-1 viab 133 (no result: STK33 inh)
CCCCC(=O)O[C@H]1CCC2C3CCc4cc(O)ccc4C3CC[C@@]21C (some centres undefined)	none (no result: PD-1 reverse act)
C[C@H]1CN([C@@H](C)CO)C(=O)c2cccc(NC(=O)Nc3ccc(C(F)(F)F)cc3)c2O[C@H]1CN(C)Cc1ccc(C(F)(F)F)cc1	NOMO-1 viab 114 (no result: STK33 inh)
O=C(CSc1nc(-c2ccccc2)cs1)Nc1ccccc1	none
Cc1ccc(O)c(NC(=S)NC(=O)c2ccc(-c3ccccc3[N+](=O)[O-])o2)c1	none (no result: PD-1 reverse act)
N#C/C(=C\Nc1cccc(Cl)c1)S(=O)(=O)c1ccc(Cl)cc1	NOMO-1 viab 84 (no result: STK33 inh)
Cc1ccn(CN2CCN(Cn3ccc(C)n3)C2=S)n1	none (no result: STK33 inh)
COc1ccc(NC(=O)Nc2cccc3c2O[C@@H](CN(C)C(=O)Nc2ccc(C(F)(F)F)cc2)[C@H](C)CN([C@@H](C)CO)C3=O)cc1	none (no result: STK33 inh)
O=C(Cn1nnc2ccccc21)OCc1ccccc1Cl	none
COc1ccc(CN2C(=O)C(O)(CC(=O)c3ccc4ccccc4c3)c3ccccc32)cc1OC (centres undefined)	none (no result: PD-1 reverse act)
C[C@@H]1CN([C@@H](C)CO)C(=O)Cc2cc(NC(=O)CCC(F)(F)F)ccc2O[C@@H]1CN(C)Cc1ccc(Cl)c(Cl)c1	NOMO-1 viab 124
COc1ccc(C(=O)CSc2n[nH]c(-c3ccc(C)cc3)n2)cc1	none (no result: PD-1 reverse act)
C#CCN1C(=O)C(O)(CC(=O)c2ccc(C)o2)c2ccccc21 (centres undefined)	NOMO-1 viab 120.3
CCOC(=O)c1ccc(N=Cc2ccc(Cl)cc2)cc1	none
CCc1cccc(C)c1NC(=O)CSc1nnc(-c2cccnc2)n1C	none
CC(=O)OC1CCC2C3CCc4cc(O)ccc4C3CCC12C (centres undefined)	NOMO-1 viab 99 (no result: PD-1 reverse act)
COc1ccc(S(=O)(=O)Nc2ccc3c(c2)CC(=O)N([C@H](C)CO)C[C@@H](C)[C@H](CN(C)Cc2ccc(C(F)(F)F)cc2)O3)cc1	NOMO-1 viab inconclusive
C[C@]12CC[C@@H]3c4ccc(O)cc4CC[C@H]3[C@@H]1CC[C@@H]2O	NOMO-1 viab 87 (no result: PD-1 reverse act)
O=C(CCN1C(=O)c2ccccc2C1=O)Nc1ccc(NC(=O)c2ccco2)cc1	none
COc1ccc(S(=O)(=O)N(C)CC(=O)Nc2cc(C(F)(F)F)ccc2Cl)cc1C	none
CCOc1ccc(-c2nc(SCc3ccc(C(=O)OC)o3)n[nH]2)cc1	NOMO-1 viab inconclusive
COc1ccc(S(=O)(=O)Nc2cccc3c2O[C@@H](CN(C)C(=O)Nc2ccc(F)cc2)[C@@H](C)CN([C@H](C)CO)C3=O)cc1	NOMO-1 viab 111 (no result: STK33 inh)
C[C@@H]1CN([C@H](C)CO)C(=O)Cc2cc(NC(=O)C3CCCCC3)ccc2O[C@@H]1CN(C)Cc1ccc(Cl)c(Cl)c1	NOMO-1 viab 114
C[C@@H]1CN([C@@H](C)CO)C(=O)c2cccc(NC(=O)c3ccc(-c4nccs4)cc3)c2O[C@@H]1CN(C)Cc1ccc(-c2ccccc2)cc1	none (no result: STK33 inh)
COc1cc(O[C@@H]2O[C@H](CO[C@H]3OC[C@](O)(CO)[C@H]3O)[C@@H](O)[C@H](O)[C@H]2O)cc(OC)c1OC	none
Cc1cc(Br)ccc1OCC(=O)Nc1ccccc1[N+](=O)[O-]	none
O=C(Nc1cccc(-c2nc3ccccc3c(=O)o2)c1)C1CCCCC1	none (no result: STK33 inh)
Cc1cc(C)cc(N(CC(=O)O)S(C)(=O)=O)c1	none (no result: NOMO-1 viab, PD-1 reverse act)
COC(=O)c1ccccc1NC(=O)CN(c1cccc(F)c1)S(C)(=O)=O	none (no result: PD-1 reverse act)
O=C1CC(c2ccccc2)Oc2ccccc21 (centres undefined)	none (no result: PD-1 reverse act)
O=C1C(=O)C(C2CCC(c3ccc(Cl)cc3)CC2)C(=O)c2ccccc21 (centres undefined)	none
C[C@@H]1CN([C@H](C)CO)C(=O)Cc2cc(NC(=O)Cc3cn(C)c4ccccc34)ccc2O[C@@H]1CN(C)Cc1ccc2c(c1)OCO2	none
COc1ccc(NC(=O)N(C)C[C@H]2Oc3c(NC(=O)Nc4ccc(C(F)(F)F)cc4)cccc3C(=O)N([C@@H](C)CO)C[C@@H]2C)cc1	none (no result: STK33 inh, PD-1 reverse act)
O=S(=O)(Nc1nccs1)c1ccc(NS(=O)(=O)c2cc(Cl)ccc2Cl)cc1	none (no result: PD-1 reverse act)
C[C@@H]1CN([C@H](C)CO)C(=O)c2cccc(NC(=O)Nc3ccc(C(F)(F)F)cc3)c2O[C@@H]1CN(C)Cc1ccc(-c2ccccc2)cc1	NOMO-1 viab inconclusive (no result: STK33 inh)
Cc1cc(C)cc(Sc2ccc3nnc(-c4ccccc4)n3n2)c1	NOMO-1 viab 122.3 (no result: STK33 inh)
S=C(NC1CCCCC1)Sc1ccc(Cl)cc1	NOMO-1 viab 122
COc1ccc(OCCC(=O)NN)cc1	none (no result: STK33 inh)
COc1ccc(CN(C)C[C@@H]2Oc3ccc(NS(=O)(=O)c4ccc(F)cc4)cc3CC(=O)N([C@H](C)CO)C[C@H]2C)cc1	none (no result: PD-1 reverse act)
Cc1nc2ccccc2cc1C(N)=O	none (no result: STK33 inh)
NC(N)=Nc1nc(-c2ccc(-c3ccccc3)cc2)cs1	NOMO-1 viab 114.7 (no result: STK33 inh)
Cc1ccc(S(=O)(=O)N(C)C[C@@H]2Oc3ccc(NC(=O)NC4CCCCC4)cc3CC(=O)N([C@H](C)CO)C[C@@H]2C)cc1	NOMO-1 viab 124 (no result: STK33 inh, PD-1 reverse act)
C[C@@H]1CN([C@@H](C)CO)C(=O)c2cccc(NS(=O)(=O)c3ccc(Cl)cc3)c2O[C@@H]1CN(C)Cc1ccc(C(=O)Nc2ccccc2N)cc1	NOMO-1 viab 128 (no result: STK33 inh)
C[C@H]1CN([C@@H](C)CO)C(=O)c2cccc(NC(=O)c3ccc(-c4nccs4)cc3)c2O[C@H]1CN(C)Cc1ccccc1	none (no result: STK33 inh, PD-1 reverse act)
C[C@@H]1CN([C@@H](C)CO)C(=O)c2cc(NS(=O)(=O)c3cccs3)ccc2O[C@H]1CN(C)Cc1ccc(C(=O)Nc2ccccc2N)cc1	none (no result: STK33 inh)
CCOC(=O)c1cnc2cc(C(F)(F)F)ccc2c1N(C)Cc1ccccc1	none
O=S(=O)(NCC1CCN(Cc2ccc(OCCO)cc2)CC1)c1cc(Cl)ccc1Cl	none (no result: NOMO-1 viab, PD-1 reverse act)
C[C@H](CO)N1C[C@H](C)[C@H](CN(C)C(=O)Nc2ccc(F)cc2)Oc2c(NC(=O)CCCCCC(=O)Nc3ccccc3N)cccc2C1=O	none (no result: STK33 inh)
O=C(c1ccc(O)cc1)N1Cc2ccccc2NC1=S	none (no result: STK33 inh)
O=C(Nc1cccc2ccccc12)C12CC3CC(CC(C3)C1)C2	none (no result: STK33 inh)
O=C(N1CC(Oc2ccc(Cl)cc2)C1)N1CC(Oc2ccc(Cl)cc2)C1	none
CC(C)NC(=O)Nc1ccc2c(c1)CC(=O)N([C@@H](C)CO)C[C@@H](C)[C@@H](CN(C)Cc1ccc(-c3ccccc3)cc1)O2	NOMO-1 viab 94.3
O=C(c1ccco1)N1N=C2c3ccccc3CCC2C1c1ccc(F)cc1 (centres undefined)	none (no result: STK33 inh)
N#CC(C#N)=C(Nc1ccc(Br)cc1)SCc1ccc(F)cc1	NOMO-1 viab 112 (no result: STK33 inh)
C[C@@H]1CN([C@@H](C)CO)C(=O)c2cccc(NC(=O)Nc3ccc(C(F)(F)F)cc3)c2O[C@@H]1CN(C)C(=O)Nc1ccc2c(c1)OCO2	none (no result: STK33 inh)
CSc1cccc(NC(=O)c2cc3c(ccc4ccccc43)o2)c1	none (no result: STK33 inh)
N#Cc1c(NC(=O)c2cc3nc(-c4ccco4)cc(C(F)(F)F)n3n2)sc2c1CCC2	none
